This is a sample that favours compounds with a hit; in the whole collection about 2.3% have one here.
M1 antag = antagonists of human M1 muscarinic receptor; P11229; CHO-K1 hM1, Fluo-8 calcium fluorescence, ACh EC80 antagonist; inhibition, % at 3 µM; actives 1.3% (n = 360,000);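 active = percent inhibition above its own plate's cutoff, namely the mean of that plate's compound wells plus 3 SD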;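 note: peak over basal fluorescence ratio during 140 s after agonist addition; 0% = ACh EC80 plus DMSO and 100% = DMSO alone without agonist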
Target sequence (P11229 whole entry, looked up): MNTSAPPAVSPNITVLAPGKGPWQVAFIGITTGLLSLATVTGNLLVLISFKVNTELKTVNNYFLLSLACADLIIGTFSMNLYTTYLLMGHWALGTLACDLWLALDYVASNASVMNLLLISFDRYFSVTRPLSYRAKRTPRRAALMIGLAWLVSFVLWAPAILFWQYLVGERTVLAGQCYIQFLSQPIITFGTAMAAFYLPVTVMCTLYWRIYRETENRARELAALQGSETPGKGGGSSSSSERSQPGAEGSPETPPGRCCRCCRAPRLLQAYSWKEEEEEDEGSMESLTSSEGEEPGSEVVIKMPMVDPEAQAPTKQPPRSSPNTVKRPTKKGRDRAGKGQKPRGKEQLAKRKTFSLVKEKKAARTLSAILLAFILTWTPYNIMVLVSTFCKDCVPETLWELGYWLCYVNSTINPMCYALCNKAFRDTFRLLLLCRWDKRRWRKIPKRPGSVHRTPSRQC
M1 ag = agonists of human M1 muscarinic receptor; P11229; CHO-K1 hM1, Fluo-8 calcium fluorescence, agonist mode; 0% DMSO, 100% acetylcholine EC100; activation, % at 3 µM; actives 0.33% (n = 360,000); AID 588814;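 active = activation above the run's mean compound activation plus 3 SD, cut at about 16% in these data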;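 note: peak over basal fluorescence ratio within a 140 s kinetic read after compound addition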
CHO-K1 Ca ag = M1 agonist counterscreen hit in parental CHO-K1 cells; Fluo-8 calcium fluorescence; scaled to maximal ATP response, vehicle zero; activation, % at 3 µM; actives 0.48% (n = 360,000); in the data active = activation above about 15%;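 note: untransfected CHO-K1 host cells lacking M1 receptor as counterscreen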
CHO-K1 Ca PAM = M1 PAM counterscreen hit in parental CHO-K1 cells; activation, % at 3 µM; ATP EC20, Fluo-8 calcium fluorescence; 0% at ATP EC20, 100% at ATP max; actives 0.02% (n = 360,000); AID 602247;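 active = activation above the run cutoff, the mean activation of all test compounds plus 3 SD, cut at about 40% in these data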;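 note: peak over basal fluorescence ratio in a 140 s read after ATP addition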
M1 PAM = positive allosteric modulators of human M1 muscarinic receptor | P11229 | CHO-K1 hM1, Fluo-8 calcium fluorescence, ACh EC20; 0% = ACh EC20, 100% = maximal ACh | activation, % at 3 µM | actives 0.088% (n = 360,000) | AID 588819; in the data active = activation above about 19%, passing the limit was not always enough
CHO-K1 Ca antag = counter-screen for M1 antagonists: effect in parental CHO-K1 cells. ATP-induced calcium, Fluo-8 fluorescence. inhibition, % at 3 µM. actives 0.6% (n = 360,000). AID 602250;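 active = inhibition above a per-plate cutoff, the plate's mean sample inhibition plus 3 SD, cut at about 24% in these data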;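 note: 0% = DMSO plus EC80 ATP and 100% = DMSO alone without ATP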
The depositor's hits bear a star.

What do the screens show for `Clc1ccc2c(c1)C(OC1CN3CCC1CC3)c1ccccc1CS2` (stereo not drawn)?
M1 antag: 100*; M1 ag: -7; CHO-K1 Ca ag: 11; CHO-K1 Ca PAM: 25; M1 PAM: -23; CHO-K1 Ca antag: -8

How did CC[N+](C)(CC)CCCOC(=O)C(O)(c1ccccc1)C1CCCCC1 (stereo not drawn) do in these assays?
M1 antag: 96*; M1 ag: -9; CHO-K1 Ca ag: 0; CHO-K1 Ca PAM: 32; M1 PAM: -23; CHO-K1 Ca antag: -9

Results for Oc1ccc(Cl)cc1 ?
M1 antag: -39; M1 ag: 0; CHO-K1 Ca ag: 1; CHO-K1 Ca PAM: 9; M1 PAM: 5; CHO-K1 Ca antag: 1

Results for CCN(CC)CCOC(=O)c1ccc(N=Cc2c(O)[nH]c(=O)[nH]c2=O)cc1 ?
M1 antag: 22*; M1 ag: -7; CHO-K1 Ca ag: 0; CHO-K1 Ca PAM: -6; M1 PAM: -15; CHO-K1 Ca antag: 24*

Results for CC1=CC2OC3CC4OC(=O)C=CC=CC(=O)OCCC(C)C(O)C(=O)OCC2(CC1)C4(C)C31CO1 (stereo not drawn) ?
M1 antag: 37*; M1 ag: 2; CHO-K1 Ca ag: 7; CHO-K1 Ca PAM: -15; M1 PAM: -18; CHO-K1 Ca antag: 7

Results for OCc1cnc[nH]1 ?
M1 antag: -26; M1 ag: 0; CHO-K1 Ca ag: 0; CHO-K1 Ca PAM: -7; M1 PAM: -1; CHO-K1 Ca antag: 36*

Results for COc1ccc(CN2CC=C(c3ccc(F)cc3)CC2)cc1Br ?
M1 antag: 46*; M1 ag: -7; CHO-K1 Ca ag: 1; CHO-K1 Ca PAM: 23; M1 PAM: -26; CHO-K1 Ca antag: -14

What do the screens show for `CN1CCN(CCOC2c3ccccc3CSc3ccc(Cl)cc32)CC1` (stereo not drawn)?
M1 antag: 99*; M1 ag: -7; CHO-K1 Ca ag: 4; CHO-K1 Ca PAM: 24; M1 PAM: -23; CHO-K1 Ca antag: -5

Results for COC(=O)C1=C(c2ccc(C(C)=O)cc2)C[C@@H]2CC[C@H]1N2C(=O)NCCCOC(C)C ?
M1 antag: -13; M1 ag: -4; CHO-K1 Ca ag: 0; CHO-K1 Ca PAM: 14; M1 PAM: 6; CHO-K1 Ca antag: -14

What do the screens show for `O=C(O)c1ccc(-[n+]2c(-c3ccccc3)cc(-c3ccccc3)cc2-c2ccccc2)cc1`?
M1 antag: -7; M1 ag: -6; CHO-K1 Ca ag: 1; CHO-K1 Ca PAM: 10; M1 PAM: 9; CHO-K1 Ca antag: -10

Results for O=[N+]([O-])c1cnc[nH]1 ?
M1 antag: -29; M1 ag: -1; CHO-K1 Ca ag: 1; CHO-K1 Ca PAM: 13; M1 PAM: 3; CHO-K1 Ca antag: -1

Results for COc1ccc(C(=O)C2CCCN(CCc3ccccc3)C2)cc1OC (stereo not drawn) ?
M1 antag: 55*; M1 ag: -11; CHO-K1 Ca ag: 0; CHO-K1 Ca PAM: -4; M1 PAM: -32; CHO-K1 Ca antag: 9

How did COC(=O)C1=C(c2ccc(Cl)c(C(F)(F)F)c2)C[C@@H]2CC[C@H]1N2C(=O)NCCO do in these assays?
M1 antag: 0; M1 ag: -8; CHO-K1 Ca ag: 0; CHO-K1 Ca PAM: 17; M1 PAM: -1; CHO-K1 Ca antag: -13

How did O=[N+]([O-])c1ccc(Cl)c([N+](=O)[O-])c1 do in these assays?
M1 antag: -18; M1 ag: 10; CHO-K1 Ca ag: 0; CHO-K1 Ca PAM: -6; M1 PAM: 12; CHO-K1 Ca antag: -5

Results for CCN(CC)c1ccc(CN2CC=C(c3ccc(F)cc3)CC2)cc1 ?
M1 antag: 37*; M1 ag: -5; CHO-K1 Ca ag: 1; CHO-K1 Ca PAM: 0; M1 PAM: -22; CHO-K1 Ca antag: 0

How did O=C(O)c1[nH]c(=O)[nH]c(=O)c1F do in these assays?
M1 antag: -2; M1 ag: -2; CHO-K1 Ca ag: 0; CHO-K1 Ca PAM: 18; M1 PAM: 5; CHO-K1 Ca antag: -14

How did CC(=O)OC1CCC2(C)C(=CC(=O)C3C2CCC2(C)C(OC(C)=O)CCC32)C1 (stereo not drawn) do in these assays?
M1 antag: -15; M1 ag: -2; CHO-K1 Ca ag: 0; CHO-K1 Ca PAM: -2; M1 PAM: 13; CHO-K1 Ca antag: 2

Source: PubChem
